TEAD-YAP inh: TEAD-YAP interaction inhibition | HEK-TIYL cells, TEAD-Gal4/YAP UAS-luciferase luminescence | actives 1.4% (n = 640,000) | inhibition, % at 9.12 µM | AID 1259422; in the data active = inhibition above about 32%
MITF primary: inhibitors of human MITF. O75030. AlphaScreen MITF homodimerization, bead proximity signal. inhibition, % at 2.6 µM. actives 0.91% (n = 650,000). AID 1259374; in the data active = inhibition above about 50%
FBW7 act: activators of human E3 ligase FBW7 | Q969H0 | AlphaScreen FBW7–phospho-cyclin E peptide binding, activator screen | normalized activity (activation), % at 26.1 µM | actives 0.13% (n = 650,000) | AID 1259310; in the data active = normalized activity above about 1.9%;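 also: purified mutant Fbw7 with reduced substrate affinity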
GPR151 ag: activators of human GPR151; AID 1508602; Q8TDV0; actives 1% (n = 650,000); PathHunter beta-arrestin GPR151 cells, luminescence; activation, % at 11.2 µM; in the data active = activation above about 4.9%
A number is an active result; – = inactive; · = no result shown. Only some compounds are listed: those with a hit (about 3.4% of all), similar ones and a draw of the others.

SMILES | TEAD-YAP inh | MITF primary | FBW7 act | GPR151 ag
COc1ccc(Cc2cnc(NC(=O)COc3cccc(C)c3)s2)cc1 | 52 | – | – | –
O=C(NCC1COc2ccccc2O1)c1cnc(N2CCN(c3ccccn3)CC2)c2ccccc12 (configuration not stated) | 41 | – | – | –
CCc1c(C)sc2ncn(C3CCN(C(=O)Cc4ccsc4)CC3)c(=O)c12 | 45.3 | – | – | –
O=C(Nc1cccc(-c2ccc(N3CCCCCC3)nn2)c1)c1cccs1 | – | – | – | –
O=C(Nc1ccccc1Cl)C1CCCCC1 | – | – | – | –
CNC(=O)c1c(NC(=O)c2ccccc2)sc2c1CCC(C(C)(C)C)C2 (configuration not stated) | – | – | – | –
Cc1cc(NCc2cccc(C(F)(F)F)c2)nc(-c2csc3ccccc23)n1 | – | – | – | –
CC(=O)NC(C(=O)NCC1Cc2cc(F)cc(-c3nc(C)cnc3C)c2O1)C(C)C (configuration not stated) | – | – | – | –
O=C(O)c1ccc2c(c1)NC(=O)c1ccccc1S2(=O)=O | – | – | 1.9 | –
Cc1cc(O)cc2c1C(=O)/C(=C/c1cccnc1)O2 | 61 | – | – | –
CN1C(=O)/C(=C/c2ccc(SCc3ccco3)o2)SC1=S | – | 57 | – | –
CCC1=NN2C(=N)/C(=C\c3cccc(OCCOc4cc(C)ccc4C)c3)C(=O)N=C2S1 | – | 63 | – | –
CCOC(=O)c1c(/N=C/c2cccc(OC)c2O)sc2c1CCN(C)C2 | – | – | 2.6 | –
COc1ccc(/C=C2\SC(=Nc3cccc4ccccc34)NC2=O)c(OC)c1 | 59 | – | – | –
c1coc(-c2nnc(SCc3nc4ccccc4[nH]3)o2)c1 | 43.5 | – | – | –
Cc1onc(-c2ccccc2)c1C1=N/C(=C\c2cccc(Br)c2)C(=O)O1 | – | – | 2.2 | –
Cn1nc(CC(=O)Nc2ccc(F)cc2Cl)c2ccccc2c1=O | 46 | – | – | –
COc1ccc(NC(=O)CCN2C(=O)c3ccccc3S2(=O)=O)cc1 | – | – | – | –
CC(C)c1ccc2nc(SCC(=O)N3CC(=O)Nc4ccccc43)c(C#N)cc2c1 | – | – | – | –
CC(=O)Nc1cccc(NS(=O)(=O)c2ccc(Br)cc2)c1 | – | – | – | –
CN1CCN(c2ccnc3c(-c4ccc(CO)cc4)cnn23)CC1 | – | – | – | –
c1cncc(CNc2nc(NCCN3CCOCC3)c3ncn(-c4ccsc4)c3n2)c1 | – | – | – | –
Oc1ccc(-c2csc3nc(-c4ccccc4)nn23)c(O)c1 | 34.4 | – | – | –
COCCCN1C(=O)c2[nH]nc(-c3ccccc3O)c2C1c1cccc(Br)c1 (configuration not stated) | 35 | – | – | –
Cc1ccc(C(=O)NCCn2cc(SCC(=O)NCC3CCCO3)c3ccccc32)cc1C (configuration not stated) | 33 | – | – | –
SMILES | TEAD-YAP inh | MITF primary | FBW7 act | GPR151 ag
CC(=O)OC[C@H]1O[C@H](C/C=N/O[C@@H](C)c2cn([C@H](CO)Cc3ccccc3)nn2)C=C[C@@H]1OC(C)=O | · | – | – | –
O=c1[nH]c2ccccc2nc1/C=C(\O)C(F)F | – | – | – | –
COc1ccc(NC(=O)CN2CCC(n3nnc4ccccc43)CC2)cc1 | – | – | – | –
COc1ccc(/C=C/C(=O)Nc2ccccc2F)cc1 | 80 | – | – | –
COc1ccc(/C(O)=C2\C(=O)C(=O)N(c3cccc(C)n3)C2c2ccc(N(C)C)cc2)cc1 (configuration not stated) | – | – | – | –
CCOC(=O)C1=C(O)/C(=C\c2ccc(F)cc2)N=C1C | – | – | – | –
Cc1cc2c(cc1C)-c1nc3ccccc3cc1C2 | 54 | – | – | –
CC(C)(C)n1nnnc1C(c1ccccc1)N1CCc2ccccc2C1 (configuration not stated) | – | – | – | –
CC(=O)Nc1cc(NC(C)=O)cc(C(=O)Nc2nc3c(s2)CCCC3)c1 | 52.2 | – | – | –
Nc1ccc(C(=O)Nc2nc3cc4sc(NC(=O)c5ccc(N)cc5)nc4cc3s2)cc1 | – | – | 6.7 | –
CSc1nnc(NC(=O)c2ccc(F)cc2)s1 | – | – | – | –
Cc1ccc(OCC(=O)Nc2nccs2)cc1C | 75 | – | – | –

High-throughput results deposited in PubChem BioAssay by The Scripps Research Institute Molecular Screening Center.
